# Source: PubChem BioAssay (National Center for Advancing Translational Sciences (NCATS))
# Vif-A3G inh = qHTS for Inhibitors of Vif-A3G Interactions: qHTS. HeLa A3G-eYFP + Vif (tagged APOBEC3G with the HIV-1 protein that degrades it), YFP fluorescence, overnight. Potency, µM (doses to about 46.1 µM), for inactives: at the highest dose activity, negative = active, hits mostly inhibitors. hit rate 0.076% among 410,000. AID 602310, 2012; also: % is scaled to controls: 0 for no effect and ±100 for the full control effect; nearly all actives have a fitted effect of over 60% in size
#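 Read-out is eYFP fluorescence (Ex 488/Em 500-530) from Vif-expressing HeLa A3G-eYFP cells; more signal means A3G escaped Vif-mediated degradation. Cells plated overnight, compound pinned in, incubated overnight at 37 deg C.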
# Epigenetic reg = Quantitative High-Throughput Screen for Regulators of Epigenetic Control | Potency, µM (highest dose often 53.9 µM), for inactives: at the top dose GFP activation, hits mostly activators | hit rate 0.2% among 280,000 | murine LDR cells, GFP reporter derepression, 30 h; also: % of control where 0% means no effect; nearly all actives have a fitted effect of over 60% in size
#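 Murine LDR cells bearing a silenced CMV-driven GFP reporter were exposed to compound for 30 h at 37 C. After PBS washes, GFP-positive cells (20-120 um objects) counted by laser-scanning microplate cytometry.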
# GLS inh = qHTS for Inhibitors of Glutaminase (GLS). hit rate 0.21% among 410,000. AID 624170, 2012. GLS enzymatic activity, qHTS titration. Potency, µM (top dose mostly 45.5 µM), for the others: top-dose activity change, negative = inhibition, hits mostly inhibitors; also: % is scaled to controls: 0 for no effect and ±100 for the full control effect
# Target sequence (O94925 whole entry, looked up): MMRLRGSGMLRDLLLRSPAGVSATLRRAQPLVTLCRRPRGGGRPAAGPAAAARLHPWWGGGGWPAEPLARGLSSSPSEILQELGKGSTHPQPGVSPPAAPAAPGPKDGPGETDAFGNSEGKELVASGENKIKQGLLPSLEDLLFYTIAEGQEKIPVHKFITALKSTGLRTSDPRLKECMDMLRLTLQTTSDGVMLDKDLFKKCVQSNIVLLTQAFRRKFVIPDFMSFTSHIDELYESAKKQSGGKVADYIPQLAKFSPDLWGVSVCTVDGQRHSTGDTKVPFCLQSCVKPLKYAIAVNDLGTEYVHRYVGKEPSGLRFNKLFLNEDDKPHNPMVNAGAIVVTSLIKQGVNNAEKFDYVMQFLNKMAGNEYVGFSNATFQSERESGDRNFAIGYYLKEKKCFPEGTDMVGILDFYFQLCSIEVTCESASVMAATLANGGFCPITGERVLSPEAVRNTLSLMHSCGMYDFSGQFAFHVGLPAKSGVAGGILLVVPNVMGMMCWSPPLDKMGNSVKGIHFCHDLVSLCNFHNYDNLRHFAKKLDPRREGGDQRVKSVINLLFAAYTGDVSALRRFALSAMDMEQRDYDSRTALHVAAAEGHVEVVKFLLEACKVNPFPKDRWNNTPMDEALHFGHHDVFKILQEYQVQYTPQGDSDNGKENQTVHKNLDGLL
#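 Read-out is an Amplex red fluorescence increase coupled through glutamate oxidase and HRP, measured before and after 30 min room-temperature incubation. hKGA is in 45 mM KH2PO4 (pH 8.2) with 0.02% Tween-20; glutamine added as 1mM solution.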
# Vif-APOBEC3F blk = qHTS for Inhibitors of Vif-A3F Interactions: qHTS. HeLa A3F-eYFP + Vif (tagged APOBEC3F with the HIV-1 protein that degrades it), YFP fluorescence increase. Potency, µM (series often up to 46.1 µM), for inactives: at the top dose activity, negative = active. hit rate 0.2% among 390,000; also: % of control where 0% means no effect; nearly all actives have a fitted effect of over 65% in size
#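 Fluorescence increase (Ex 488/Em 500-530) after overnight compound treatment at 37 deg C flags inhibition of Vif-driven A3F-eYFP loss in stable HeLa A3F-eYFP/Vif cells seeded overnight beforehand.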
# PINK1 modulator = A Quantitative High throughput Screen to Identify Chemical Modulators of PINK1 Expression | PINK1 immunofluorescence, high-content cytometry, 24 h | Potency, µM (highest dose often 76.6 µM), for inactives: top-dose activation (PINK1 increase), actives largely listed as activators | hit rate 0.2% among 410,000 | AID 624263, 2012; active = well fitted activation curve with a large enough effect; inconclusive = small, poorly fitted or top-dose-only effect; cell line not stated here; also: % of control where 0% means no effect; nearly all actives have a fitted effect of over 65% in size
#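 PINK1 protein level read as immunofluorescence by microplate cytometer in a fixed, stained stable cell line after 24 h exposure to five compound concentrations, with CCCP as control.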
# * marks the source's active call; other numbers are inactive results; ? = inconclusive; . = not tested or not shown; ! = not active in a repeat. Shown are actives, neighbours in structure and some others; about 0.7% of the full set was active somewhere. Unless noted, calls follow the shape of the dose curve; as a rule, active = well fitted curve in the direction sought with a large enough effect; inconclusive = small, poorly fitted or top-dose-only effect, or another doubt; inactive = no such curve, though single readings can be large; an effect the other way counts as inactive or inconclusive. Potency is read from the fitted curve at half-maximal effect.
SMILES,Vif-A3G inh,Epigenetic reg,GLS inh,Vif-APOBEC3F blk,PINK1 modulator
CCCCCCc1cc2cc(C(=O)OCC)c(=O)oc2cc1O,0%,0%,10%,8%,?
CC(C)c1c(C(=O)N(C)C2CCN(C)CC2)cnn1-c1nccc(-c2ccco2)n1,.,.,.,.,2%
CN(CC(=O)N1CCOCC1)Cc1c(Cl)cccc1NC(=O)c1ccccc1,.,.,-2%,.,.
COc1ccc2cc(/C=N/NC(=O)c3c(Cl)cnn3C)c(Cl)nc2c1,-1%,?,4%,0%,?
Cc1coc(NC(=O)CSc2nc(-c3ccncc3)cc(C(F)(F)F)c2C#N)n1,?,13µM*,-15%,11µM*,?
Cc1cc(C)n(CC(O)COCc2ccccc2)n1 (stereo not drawn),2%,10µM*,0%,3%,0%
CCOC(=O)C1C(=O)C=C(/C=C/c2ccc(N(C)C)cc2)CC1c1ccccc1 (stereo not drawn),?,22µM*,-7%,2.8µM*,?
CCN(CC)c1ccc(CNc2nc3ccccc3n2C(C)C)cc1,3%,-1%,24%,-10%,22µM*
COC(=O)c1ccc(NC(=O)Nc2ccc([N+](=O)[O-])cc2)cc1,-6%,.,-6%,-1%,35µM*
O=C(Cn1nc2ccccc2n1)N1CCOc2ccc(CN3CCc4sccc4C3)cc2C1,.,.,.,.,-1%
CCc1c(C)sc(NC(=O)CSc2nc3c(c(C(F)(F)F)n2)CCc2ccccc2-3)c1C#N,0%,1%,4%,-1%,16µM*
C/C(=N\Nc1nc(C)cc(-c2ccccc2)n1)c1ccc(F)cc1,1%,.,2%,20µM*,2%
COc1ccc(N2C(=O)[C@@H]3C[C@H]2CN3Cc2ccc3nccnc3c2)cc1Cl,.,.,.,.,0%
Cc1onc(-c2ccccc2)c1C(=O)N[C@@H]1C(=O)N2[C@@H](C(=O)O)C(C)(C)S[C@@H]12,.,.,-7%,.,.
CCCOc1cccc(C(=O)Nc2cccc(NC(=O)c3ccc(Cl)cc3Cl)c2)c1,1%,0%,0%,-5%,1%
CCCCNc1c(-c2ccc(OC)c(Sc3ccc(OC)cc3)c2)nc2cnccn12,-19%,.,15%,3%,28%
Cc1cccc2c(N3CCCC3)nc(CNS(=O)(=O)c3ccc4ccccc4c3)nc12,.,.,.,.,-1%
CCN(CC)c1ccc(/C=C/c2sc3ccccc3[n+]2CCCCI)cc1,-11%,.,.,.,32µM*
Cc1nc2sccn2c1CN1CCOc2ccc(CN3CCN(c4ccc(F)cc4)CC3)cc2C1,.,.,.,.,0%
C[C@@H](C(=O)O)c1ccc(C2CCCCC2)c2ccccc12,.,.,1%,.,.
COCCCNC(=S)N/N=C/c1ccc(OC)cc1,3%,0%,-2%,22µM*,-2%
Cc1cc(N2CCCC2)ccc1NC(=O)COc1ccccc1,-3%,.,3%,?,5%
O=c1c(/C=C(\O)c2ccc(F)cc2)nc2ccccc2n1-c1ccccc1,1%,13µM*,1%,?,28%
Cc1[nH]n(-c2ccccc2)c(=O)c1C=Nc1cccc(F)c1,-6%,0%,-3%,-20%,0%
CCCOc1ccc(/C=C2\SC(=S)N(CC3CCCO3)C2=O)cc1 (stereo not drawn),2%,1%,1%,-10%,0%
SMILES,Vif-A3G inh,Epigenetic reg,GLS inh,Vif-APOBEC3F blk,PINK1 modulator
CC1(C)SC2C(N3C(=O)C(c4ccccc4)NC3(C)C)C(=O)N2C1C(=O)O (stereo not drawn),.,-1%,28µM*,.,.
Cc1nc(NCc2c(F)cccc2F)sc1-c1ccn(CCN2CCOCC2)n1,.,.,.,.,0%
COC(=O)c1cc(NC(=O)c2cccc(C(F)(F)F)c2)c(=O)oc1C/C=N/OCc1cccc(Cl)c1Cl,-9%,2%,-5%,?,22µM*
CCCCC1=CC2=C(c3ccco3)C(=O)C(C)(OC(=O)c3ccc(OC)cc3)C(=O)C2=CN1Cc1ccccc1 (stereo not drawn),-4%,18µM*,22%,?,3%
Cc1ccc2c(c1)N(C)/C(=C/c1cccc[n+]1CCO)S2,?,.,-1%,13µM*,4%
CC/C=C(/C(=O)N[C@@H]1C(=O)N2C(C(=O)OCOC(=O)C(C)(C)C)=C(COC(N)=O)CS[C@H]12)c1csc(N)n1,.,.,-16%,.,.
Cn1c(=O)c(/C=C/c2ccc(F)cc2)nc2ccccc21,-17%,3%,-19%,?,2%
C/C(=N/Nc1ccc([N+](=O)[O-])cc1)c1c[nH]c2ccccc12,?,.,13%,6.3µM*,4%
O=C(NC1CCCC1)c1cn(C2CCCN(Cc3ccc4c(c3)OCCO4)C2)nn1 (stereo not drawn),.,.,.,.,0%
COc1cc(=O)n2c(c1C(=O)NCc1ccc3c(c1)OCO3)CCN(C(=O)c1ccccc1F)CC2,.,.,.,.,1%
CC(C)[C@H](NC(=O)OC(C)(C)C)c1nnc(S(=O)(=O)Cc2c(F)cccc2Cl)o1,-1%,?,11%,1%,6.3µM*
Cc1cccc(CNC(=O)c2cnn(-c3nccc(-c4ccccc4C(F)(F)F)n3)c2C)n1,.,.,.,.,0%
O=c1c(/C=N/Nc2ccccc2)c(Sc2nnnn2-c2ccccc2)nc2ccccn12,?,?,8%,?,?
CCCN1C(=O)/C(=C/c2ccc(OCC(=O)OCC)cc2)NC1=S,-7%,3%,1%,-23%,7%
CSc1nc(NCCN(C)C)c2sc3nc(-c4ccco4)c4c(c3c2n1)CCC4,-9%,.,-19%,?,-3%
Cc1ccc(CNC(=O)c2cccc3c2C(=O)c2ccc(N4CCOCC4)cc2S3(=O)=O)cc1,-8%,.,?,1%,1%
CN1C2CCC1/C(=C/c1cccn1C)C(=O)/C2=C\c1cccn1C,?,-3%,-21%,22µM*,0%
